An excerpt weighted towards active compounds, which were near 4.3% of everything screened.
uPA surface inh = qHTS for Inhibitors of Cell Surface uPA Generation. cell surface uPA generation assay, qHTS. Potency, µM (doses to about 38.3 µM), for the others: at the top dose activity change, negative = inhibition, hits mostly inhibitors. 330,000 tested, 0.31% active; active = well fitted inhibition curve with a large enough effect; inconclusive = small, poorly fitted or top-dose-only effect; inactive = no such curve, though single readings can be large or run the other way; tested in mouse RAW 264.7 cells; also: potency is read from the fitted curve at half-maximal effect; % is scaled to controls: 0 for no effect and ±100 for the full control effect; nearly all actives have a fitted effect of over 55% in size
MCF10A rerep = A quantitative high throughput screen for small molecules that induce DNA re-replication in MCF 10a normal breast cells. 350,000 tested, 2.9% active. AID 624296, 2012. MCF 10A DNA re-replication, Hoechst nuclear intensity, 48 h. Potency, µM (doses to about 46.1 µM), for inactives: at the top dose activity, positive = re-replication, actives largely listed as activators; also: potency is read from the fitted curve at half-maximal effect; % of control where 0% means no effect; nearly all actives have a fitted effect of over 50% in size
Giardia killer = Small Molecules that selectively kill Giardia lamblia: qHTS | Giardia lamblia trophozoite viability | activity change, % at 7.66 µM, hits read low | 340,000 tested, 0.15% active | AID 540267, 2011; in the data active = activity change below about -80%; inconclusive = between about -30% and that limit;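 also: parasites exposed to compound for two days anaerobically before the ATP read; % is scaled to controls: 0 for no effect and ±100 for the full control effect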
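Killing of trophozoites was scored by loss of ATP luminescence after a 48 hrs anaerobic exposure to compounds at 37 deg C, using 100 cells per well.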
SW480 rereplic = A quantitative high throughput screen for small molecules that induce DNA re-replication in SW480 colon adenocarcinoma cells; SW480 DNA re-replication, Hoechst DNA content imaging, 48 h; Potency, µM (titrated, usually from 46.1 µM), for the others: at the highest dose re-replication activation, hits mostly activators; 340,000 tested, 1.8% active; AID 624297, 2012; also: potency is read from the fitted curve at half-maximal effect; % of control where 0% means no effect; nearly all actives have a fitted effect of over 55% in size
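Cells (250 per well) received 23 nL compound or DMSO by pin tool and were kept 48 hr at 37 C, 5% CO2. Nuclei were then stained with Hoechst for 40 min and scanned for DNA content.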
* hit, by the source's call; ? = inconclusive; . = no result shown; ! = not active in a repeat; [ ] = another dose, or the depositor's remark. Unless noted, calls follow the shape of the dose curve; as a rule, active = well fitted activation curve with a large enough effect; inconclusive = small, poorly fitted or top-dose-only effect; inactive = no such curve, though single readings can be large or run the other way.

SMILES	uPA surface inh	MCF10A rerep	Giardia killer	SW480 rereplic
CCNC(=S)N(Cc1cc2c(C)ccc(C)c2[nH]c1=O)C1CCCC1	1.9%	?	15.0	3.66µM*
O=C(CN1CCCC1)Nc1ccccc1Sc1ccccc1	8.0%	10.5%	-16.9	2.8%
COc1ccc2c(C=O)cn(C)c2c1	-4.7%	0.0%	-3.0	-1.5%
COC(=O)c1sc(NC(=O)COc2cccnc2[N+](=O)[O-])c(C(=O)OC)c1C	?	24.0%	-82.0*	?
CCOC(=O)C(=CNc1ccc(-c2ccco2)c(Cl)c1)C(=O)OCC	22.7%	20.6µM*	18.1	18.0%
O=C(NCCCc1nc2ccccc2n1CCOc1ccccc1)C1CCCCC1	.	.	17.4	.
O=C(O)CSCC(=O)N1N=C2/C(=C/c3ccccc3)CCCC2C1c1ccccc1 (centres undefined)	4.0%	-10.0%	-18.5	-3.4%
Cc1cc(N2CCN(C)CC2)nc2ccc(NC(=S)N3CCN(c4cccc(Cl)c4)CC3)cc12	2.8%	7.31µM*	-81.4*	9.2µM*
CC(=O)Nc1cccc(NC(=O)CSc2nc(=O)n3cccc(C)c3n2)c1	-8.3%	-2.3%	-11.1	-10.4%
COc1ccc2c(c1)C(CC(=O)NN)CCC2 (centres undefined)	-23.1%	2.31µM*	0.6	13µM*
CCN1C[C@@H]2[C@@H]3C(=O)N(C)C(=O)[C@@H]3[C@](Cc3ccccc3)(C1=O)N2C(=O)c1ccc(F)cc1	9.0%	0.3%	-13.6	-5.9%
O=C(NCCN1CCN(c2ccccc2F)CC1)c1cccn2c(=O)c3ccccc3nc12	.	5.17µM*	5.3	12.1%
Nc1nonc1-n1nnc(C(=O)N/N=C/c2ccccc2Cl)c1CN1CCOCC1	12.5%	-0.1%	3.3	-1.9%
Cc1ccccc1S(=O)(=O)N1C[C@H]2CON(C)[C@H]2C[C@H]1c1cccc(-c2ccc(C#N)cc2)c1	-2.8%	-2.9%	8.0	4.11µM*
N#Cc1cc2c(=O)n3ccccc3nc2n(Cc2ccco2)c1=NC(=O)c1ccco1	-16.6%	23.1µM*	20.7	18.5%
Cc1nn(CC(=O)N2CCC(C)CC2)c(=O)c2nn(-c3ccccc3)c(C)c12	10.4%	0.9%	-5.9	-20.6%
CCC(C)(C)c1ccc(CC(C)CN2C[C@@H](C)O[C@@H](C)C2)cc1 (some centres undefined)	.	?	.	3.3%
O=C(NC(=S)Nc1ccccn1)c1ccc(-c2ccccc2)cc1	-7.6%	?	-89.9*	27.0%
O=[N+]([O-])c1c(NCCCO)cc(Sc2ccc(Cl)cc2)c2nonc12	?	13µM*	-0.5	-29.6%
C[C@]12CCC(=O)C[C@@H]1CC[C@@H]1[C@@H]2CC[C@]2(C)C=CC[C@@H]12	3.2%	29.9µM*!	-1.3	-4.8%
CCOc1ccc(Br)cc1C1C(C(=O)OC)=C(N)Oc2cc(N(C)C)ccc21 (centres undefined)	-13.1%	10.3µM*	-3.4	?
Cn1cc(CN2C[C@]3(C)C[C@H]2CC(C)(C)C3)c(-c2ccc3c(c2)OCCO3)n1	-1.5%	?	-17.0	-3.6%
Cn1c(/C=C/c2cccc(Br)c2)nc2ccccc2c1=O	-14.4%	23.1µM*	-8.9	18.4µM*
CCN1/C(=C/c2ccc3cc(C)ccc3[n+]2CC)Sc2cc(C)ccc21	1µM*	?	8.5	-99.6%
COc1ccc(C(C)C)cc1S(=O)(=O)n1cnc(C)c1	.	?	16.1	20.6µM*
SMILES	uPA surface inh	MCF10A rerep	Giardia killer	SW480 rereplic
CN1CCN(c2ccc(NC(=O)c3ccc(-c4ccc(Cl)cc4)o3)cc2)CC1	-1.3%	23.1µM*	-16.5	?
COc1ccccc1[C@@H]1C(c2cccc(Cl)c2)=NN(c2ccc(Br)cc2)[C@H]1C(=O)N1CCOC1=O	12.2%	?	-10.8	3.26µM*
CCCn1nnnc1NCc1ccc(N(CC)CC)cc1	6.5%	-1.3%	-1.8	-1.1%
COC(=O)c1cc(S(=O)(=O)N2CCCC2)c(Cl)cc1Cl	3.3%	9.4%	-4.3	5.9%
O=C(COc1ccc(Cl)cc1)OCc1ccc(Cl)cc1	0.2%	-13.0%	17.7	-11.6%
Cc1cc(/C=C2\SC(=S)NC2=O)c(C)n1-c1ccc(O)cc1	-12.9%	?	-18.5	3.6%
CCc1ccc(-c2cc(C(F)(F)F)n3nc(C(=O)Nc4c(C)nn(Cc5ccccc5C)c4C)cc3n2)s1	7.2%	?	-2.4	2.59µM*
Cc1cc(C)c2c(N)c(C(=O)NNC(=O)c3ccccc3)sc2n1	-2.3%	-14.8%	-20.6	-1.8%
CN(CCCc1cnc[nH]1)C(=S)NCCCN(Cc1ccc(Cl)cc1)c1ccc(Br)cn1	.	.	-2.9	.
C=CCn1c(CCNC(=O)c2ccc(Cl)c(Cl)c2)nnc1SCCOc1ccc(OC)cc1	.	20.6µM*	13.4	9.5%
OCC1OC(O)C(O)C(O)C1O (centres undefined)	.	10.3%	.	4.0%
CCOC(=O)Cc1csc(NC(=O)CSc2nncn2C)n1	2.7%	8.2%	-3.2	-3.7%[9.22 µM]
COc1ccc(C(=O)CC(=O)c2ccc(C(C)(C)C)cc2)cc1	4.3%	?	-9.6	-2.7%
Cc1c(C=O)c2cc(OCc3ccccc3)ccc2n1C	1.0%	6.4%	-1.9	3.7%
O=C(CN(Cc1cccs1)C(=O)CSc1nnc(COc2ccccc2)o1)NC1CCCC1	7.5%	10.3µM*	-22.6	?
CCCN1CCN(CCCNC(=O)c2cc3c(s2)-c2c(C)cccc2OC3)CC1	?	?	12.6	?
COC(=O)c1sccc1NC(=S)N1CCN(c2cccc(C)c2C)CC1	-6.2%	4.11µM*	6.5	?
O=C(CS(=O)c1ccc(C(F)(F)F)cc1[N+](=O)[O-])Oc1ccccc1 (centres undefined)	-14.8%	7.31µM*	9.8	?
CCc1nnc(NS(=O)(=O)c2ccc(NC(=S)NC(=O)c3ccc(OC)cc3)cc2)s1	-4.6%	-0.2%	-5.7	-42.0%
CCCSS/C(CCO)=C(/C)N(C=O)Cc1cnc(C)nc1N	.	13.3µM*	.	?
COc1ccc(-c2nc(N3CCC(C)CC3)[nH]c(=O)c2C#N)cc1	-11.8%	3.66µM*	-12.5	?
COc1cccc(C2=CC(c3ccccc3)n3nnnc3N2)c1 (centres undefined)	?	2.5%	0.2	1.7%
COc1ccc([C@H]2CC(=O)C=C(c3cc4ccccc4s3)C2)cc1OC	-8.3%	8.5%	22.6	?
COc1ccc(C2CC(c3ccccc3O)=NN2C(=O)c2ccccc2)cc1OC (centres undefined)	-18.5%	-11.3%	25.4	2.6%
Cc1ccc(S(=O)(=O)N2CCCCC2)cc1NC(=O)CCOc1ccccc1	1.0%	6.3%	-9.0	10.4%
CC(C)(C)C1CCC(=NNc2nc3ccccc3[nH]2)CC1 (centres undefined)	-3.2%	14.1%	3.6	16.4µM*
CN(C)c1ccc(NS(=O)(=O)c2ccc(Cl)cc2)cc1	4.4%	1.4%	-11.2	20.6µM*

Compound activity: PubChem BioAssay, National Center for Advancing Translational Sciences (NCATS)
